Source: PubChem BioAssay (NCI)
Several values for one entry are separate records, joined by “and”; a condition that tells them apart may be missing. Identical values can stand only once. This is part of a sample that, as a whole, favours compounds with a hit. Of some 79,000 tested, about 15% had one in any assay. Activity calls are given as the source filed them. Cut-off read from the data, not from the text of the source: active = growth inhibition above about 70%; inactive = the rest.

Tests used:
[1] = NCI Yeast Anticancer Drug Screen. Data for the rad50 strain (AID 155);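 note: 0% = growth of vehicle-only cultures of the same strain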; conditions: S. cerevisiae rad50 strain growth inhibition, stronger effect = higher value; at 50.0 µM unless noted
Outline: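 Readout: growth inhibition relative to vehicle-treated cultures. Compound exposure was carried out in a genetically defined yeast strain deficient in DNA damage repair.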

[2] = NCI Yeast Anticancer Drug Screen. Data for the mec2-1 strain (AID 157); conditions: S. cerevisiae mec2-1 strain, stronger effect = higher value; at 50.0 µM unless noted
Outline: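 Vehicle-treated cultures served as reference for growth inhibition of compound-exposed mec2-1 yeast.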

[3] = NCI Yeast Anticancer Drug Screen. Data for the sgs1 mgt1 strain (AID 161);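 note: 0% = growth of cultures given vehicle only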; conditions: S. cerevisiae sgs1 mgt1 strain, stronger effect = higher value; at 50.0 µM unless noted
Outline: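 Genetically altered yeast, compound exposure, growth inhibition relative to vehicle.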

[4] = NCI Yeast Anticancer Drug Screen. Data for the cln2 rad14 strain (AID 165);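 note: 0% = growth equal to vehicle treated cultures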; conditions: S. cerevisiae cln2 rad14 strain, stronger effect = higher value; at 50.0 µM unless noted
Outline: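 Each compound was tested on cln2 rad14 yeast. Inhibition of growth was calculated against vehicle-exposed controls.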

[5] = NCI Yeast Anticancer Drug Screen. Data for the bub3 strain (AID 167); conditions: S. cerevisiae bub3 mutant strain, stronger effect = higher value; at 50.0 µM unless noted
Outline: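 Readout: yeast growth inhibition, expressed relative to vehicle-only wells. The test organism is a mutant strain from a panel with lesions in DNA repair or checkpoint genes.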

[6] = NCI Yeast Anticancer Drug Screen. Data for the mlh1 rad18 strain (AID 175); conditions: S. cerevisiae mlh1 rad18 strain growth inhibition, stronger effect = higher value; at 50.0 µM unless noted
Outline: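 Vehicle-treated cultures served as the reference for growth inhibition in a yeast strain carrying DNA damage repair alterations exposed to each compound.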

Measured: growth inhibition

O=C(N/N=C/c1ccc(O)cc1)C(c1ccccc1)N1CCCCC1 (stereo not given)
inactive: [1] 5.85% | [2] -7.05% | [3] -7.4% | [4] -18.8% | [5] 3.05% | [6] -5.3%

CC(=O)c1c(Cl)nnc(-c2ccccc2)c1-c1ccccc1
inactive: [1] -9% | [2] 0.05% | [3] -9.2% | [4] -21.9% | [5] -11.7% | [6] -12.3%

COc1ccc(C2Oc3cc(OC)c(O)cc3[C@@H]2C)cc1 (stereo not given in full)
inactive: [1] -7.35% | [2] 28.6% | [3] 2.55% | [4] 15.6% | [5] 54.8% | [6] 31%

CC(=O)OCC1OC(OC(C)=O)C(NC(=O)c2ccccc2)C(OC(C)=O)C1OC(C)=O (stereo not given)
inactive: [1] -2.1% | [2] -3.45% | [3] -3.5% | [4] -20.6% | [5] 17.4% | [6] -1.5%

Cc1ccc(C)c(NC(=O)NC(C)(C)C)c1
inactive: [1] -0.2% | [2] -22.4% | [3] -2.7% | [4] -55.1% | [5] -5.65% | [6] -4.5%

CCCCNC(=S)Nn1c(-c2ccccc2)nc2ccccc2c1=O
inactive: [1] 18.6% | [2] -43% | [3] -20.8% | [4] -37.5% | [5] -31.9% | [6] 0.9%

O=S(=O)(NCCSSCCNS(=O)(=O)c1ccccc1)c1ccccc1
inactive: [1] 45% | [2] 17.5% | [3] 51.6% | [4] 16.6% | [5] 23.6% | [6] 34.7%

N#C/C(=C\c1cc(Cl)cc(Cl)c1O)c1nc2ccccc2[nH]1
inactive: [1] 43% | [2] 13.7% | [3] 38.4% | [4] 11.5% | [5] 26.9% | [6] 5.65%

CCCCCCCC[Si](c1ccccc1)(c1ccccc1)c1ccccc1
inactive: [1] 3.15% | [2] 22% | [3] 3.85% | [4] -9.8% | [5] -2.2% | [6] 10.4%

CC(C)C(=O)Nc1ccc(S(=O)(=O)Nc2ccc(N)cc2O)cc1
inactive: [1] -6.8% | [2] 6.6% | [3] 25.1% | [4] 1.25% | [5] 20.1% | [6] -0.75%

CS(C)=NC(=Nc1ccccc1)c1ccccc1
inactive: [1] 6.9% | [2] 9.6% | [3] -12% | [4] -26.4% | [5] 9.7% | [6] 2.05%

CCCCCCC(CCN(C)C)(C(C)=O)c1ccccc1 (stereo not given)
inactive: [1] -3.3% | [2] 3.7% | [3] 1.05% | [4] -3.5% | [5] 6.85% | [6] 11.1%

CC(C(=O)O)c1ccc(-c2ccccc2)cc1 (stereo not given)
inactive: [1] 10.6% | [2] 13.3% | [3] -1.85% | [4] -12.2% | [5] 1.4% | [6] 7.1%

COC1/C=C/OC2(C)Oc3c(C)c(O)c4c(O)c(c(C5SCCS5)c(O)c4c3C2=O)NC(=O)C(C)=C/C=C\C(C)C(O)C(C)C2OC(C)(C)OC(C1C)C2C (stereo not given)
inactive: [1] 2.15% | [2] 33% | [3] 22.8% | [4] 15.6% | [5] 14.4% | [6] 38%

O=C(O)c1ccc(NCO)cc1
inactive: [1] 7.05% | [2] 5.15% | [3] -13.2% | [4] 33.7% | [5] 4.3% | [6] 7.85%

CCC(=O)C1(C)OC1C(C)CC(C)C1OC(=O)CC2(O)CC=C(C)C(O2)/C(C)=C/CCCC(OC2CC(OC(N)=O)C(O)C(C)O2)/C=C/C(C)C(O)C1C (stereo not given)
active: [1] 78% | [2] 83.5% | [3] 82.5% | [4] 84.5% | [5] 85.2% | [6] 83.2%

CSc1ccc(Nc2cc(=O)[nH]c(=O)[nH]2)cc1
inactive: [1] 14.6% | [2] 8.75% | [3] 18.1% | [4] 2.3% | [5] 3.7% | [6] -10.9%

O=C(CS(=O)(=O)c1ccccc1)c1ccccc1
inactive: [1] -14.4% and 14.6% | [2] -18.9% and 13.1% | [3] -6.05% and 12.6% | [4] 8.75% and 1.5% | [5] 0.55% and 29.9% | [6] -29.9% and 28.3%

CC(C)CC(Br)C(=O)NCC(=O)O (stereo not given)
inactive: [1] -25.1% and 5.2% | [2] -55.1% and -6.55% | [3] -27.9% | [4] 8.5% | [5] -24.1% | [6] -11% and -4.8%

CCCCC(OC(=O)c1ccccc1)c1cc(OC(=O)c2ccccc2)c2c(c1OC(=O)c1ccccc1)CC(C)=C(C)C2 (stereo not given)
active: [1] 84% | [3] 99%
inactive: [2] 49.6% | [4] 53.4% | [5] 48.2% | [6] 56.2%
